Our source for the outcome and AC50 values is PubChem BioAssay (EPA / NIEHS).

The structures appear in SMILES notation. Where “and” joins values, the source holds several entries; their conditions need not be identical. Equal entries are not always repeated. The source holds several records for some structures; these can differ, active in one and inactive in another. Calls of active or inactive are those of the source. Rule for the calls: active = hit-call score of the fitted dose curve at least 0.9, where 1 is the maximum; inactive = score below 0.9.

Read-out in this experiment: Plasminogen Activator Inhibitor-1 (PAI1), SERPINE1 (gene 5054)
As to the kind of experiment: BSK_BF4T_PAI1: BioMAP Diversity Plus: BF4T Assay for Plasminogen Activator Inhibitor-1 (PAI1) Biomarker Activity (AID 2284273). The settings on record: primary human bronchial epithelial cells with fibroblasts. On the procedure:
BSK_BF4T is a cell-based, multiplexed-readout assay that uses bronchial epithelial cells and dermal fibroblasts, a human vascular primary cell, with measurements taken at 24 hours after chemical dosing in a microplate: 96-well plate.BSK_BF4T_PAI1 is an assay component measured in the BSK_BF4T assay. It measures PAI-1 antibody related to regulation of gene expression using ELISA technology.Data from the assay component BSK_BF4T_PAI1 was analyzed at the endpoint, BSK_BF4T_PAI1, in the positive analysis fitting direction relative to DMSO as the negative control and baseline of activity. Using a type of binding reporter, gain or loss-of-signal activity can be used to understand protein changes. To generalize the intended target to other relatable targets, this assay endpoint is annotated to the 'cytokine' intended target family, where the subfamily is 'plasmogen activator inhibitor'.
The levels of cell surface (or secreted, indicated by the prefix "s") biomarker endpoints were measured by ELISA. Overt cytotoxicity to cells in confluent adherent cultures (all systems other than the BT system) was assessed by measuring total protein levels using sulforhodamine B (SRB) staining in parallel cultures at the time of biomarker measurements, indicated as SRB endpoints. For proliferation assays for adherent cell types, individual cell types are cultured at sub-confluence and relative cell numbers quantified by SRB staining at time points optimized for each system (48 h: 3C and CASM3C systems; 72 h: BT and HDF3CGF systems; 96 h: SAg system). SRB was performed by staining cells with 0.1% SRB after fixation with 10% TCA and reading wells at 560 nm.Viability and proliferation of PBMC (T cells) was quantified by Alamar Blue reduction for the SAg and BT systems. For PBMC viability (referred to as PBMC Cytotoxicity within the assay endpoint names), cells were plated (75,000/well in a 96-well plate) and then chemical samples added for 1 h before addition of activators, SEB and TSST-1 (20 ng/mL final concentration each). Cells were incubated for 90 h. Then, Alamar Blue (20 uL/well) (Invitrogen, Cat DAL1100) was added for 6 h, and the plates were read with a fluorescence microplate reader at 546/580 nm (excitation/emission). For PBMC proliferation, cells were plated and activated as above but incubated for only 16 h prior to addition of Alamar Blue. Plates were read after 6 h.
For `CCO[Si](CCC(F)(F)C(F)(F)C(F)(F)C(F)(F)C(F)(F)C(F)(F)F)(OCC)OCC`, the outcome was inactive. The same measure, in the same setting: the entry for `O=S(=O)(O)C(F)(F)C(F)(F)C(F)(F)C(F)(F)C(F)(F)C(F)(F)C(F)(F)F` is “inactive”. Regarding `FC(F)(I)C(F)(F)C(F)(F)C(F)(F)I`, the AC50 was 45.8 µM (active) and 47.3 µM (active); the result was inactive.

With `OCC(F)(F)C(F)(F)C(F)(F)C(F)(F)C(F)(F)C(F)(F)F`, the result was inactive. The same measure, in the same setting: next, `C=C(C)C(=O)OCC(F)(F)C(F)(F)C(F)(F)F`: “inactive”. For the compound `O=C(O)C(F)(F)C(F)(F)C(F)(F)C(F)(F)C(F)(F)C(F)(F)C(F)(F)C(F)(F)C(F)(F)C(F)F`, the AC50 was 39.7 µM (active) and 30 µM (active). As for `C=C(C)C(=O)OCCC(F)(F)C(F)(F)C(F)(F)C(F)(F)C(F)(C(F)(F)F)C(F)(F)F`, the result was inactive. Still for that read-out and setting: the entry for `O=S(=O)(OCC(F)F)C(F)(F)F` is “inactive”.

Regarding `C=CC(F)(F)C(F)(F)C(F)(F)C(F)(F)C(F)(F)C(F)(F)C(F)(F)C(F)(F)C=C`, the outcome was inactive. Same read-out and setting: next, `FC(F)(Br)C(F)(F)C(F)(F)C(F)(F)C(F)(F)C(F)(F)Br`: “inactive”.

For the compound `O=C(CC(=O)C(F)(F)C(F)(F)F)C(F)(F)F`, the outcome was inactive. The same measure, in the same setting: next, `C=CC(F)(F)C(F)(F)C(F)(F)C(F)(F)C(F)(F)C(F)(F)C(F)(F)C(F)(F)F`: “inactive”; `FC(F)(F)C(F)(F)C(F)(F)C(F)(F)C(F)(F)C(F)(F)CCS`: “inactive”. On to `O=C(O)C(F)(F)C(F)(F)C(F)(F)C(F)(F)C(F)(F)C(F)(F)C(F)(F)C(F)(F)Cl`, for which the AC50 is 44.8 µM (active) and 42.7 µM (active). As for `O=C(O)C(F)(F)C(F)(F)F`, the result was inactive. Still for that read-out and setting: next, `FC(F)(F)C(F)(F)C(F)(F)C(F)(F)C(F)(F)CCI`: “inactive”; `FC(F)(F)C(F)(F)C(F)(F)N(C(F)(F)C(F)(F)C(F)(F)F)C(F)(F)C(F)(F)C(F)(F)F`: “inactive”. Same read-out and setting: next, `O=C(O)C(F)(F)C(F)(F)C(F)(F)C(F)(F)C(F)(F)C(F)(F)C(F)(F)C(F)(F)C(F)(F)C(F)(F)C(F)(F)C(F)(F)C(F)(F)F`: “inactive”; `O=C(Cl)C(F)(F)C(F)(F)C(F)(F)C(F)(F)C(F)(F)C(F)(F)C(F)(F)C(F)(F)F`: “inactive”; `O=C(O)C(F)(OC(F)(F)C(F)(OC(F)(F)C(F)(OC(F)(F)C(F)(F)C(F)(F)F)C(F)(F)F)C(F)(F)F)C(F)(F)F` (stereo not given): “inactive”. The same measure, in the same setting: the entry for `FC(F)(F)C(F)(F)C(F)(F)C(F)(F)C(F)(F)C(F)(F)C(F)(F)C(F)(F)F` is “inactive”; for `FC(F)(F)C(F)(F)C(F)(F)CI` it is “inactive”.

For the compound `C=CC(=O)OCC(F)(F)C(F)(F)C(F)(F)C(F)(F)COC(=O)C=C`, the result was inactive. On the same count and under the same terms, next, `FC1CC(F)(F)C(F)(F)C1(F)F` (stereo not given): “inactive”; `OCC(F)(F)C(F)(F)C(F)(F)C(F)(F)C(F)(F)C(F)F`: “inactive”; `NC(=O)C(F)(F)C(F)(F)C(F)(F)C(F)(F)F`: “inactive”.

Regarding `COC(=O)CCC(F)(F)C(F)(F)C(F)(F)C(F)(F)F`, the outcome was inactive. For `O=P(O)(O)OCCC(F)(F)C(F)(F)C(F)(F)C(F)(F)C(F)(F)C(F)(F)F`, the outcome was inactive. For the compound `O=S(=O)(OCCOC(F)(F)F)C(F)(F)F`, the outcome was inactive.

Turning to `O=C(O)C(F)(F)C(F)(F)C(F)(F)F`, the result was inactive. Same read-out and setting: next, `CC(C)(C)C(=O)CC(=O)C(F)(F)C(F)(F)C(F)(F)F`: “inactive”.

Consider `OCCCC(F)(F)C(F)(F)C(F)(F)F`, for which the result was inactive. As for `OCC(F)(F)C(F)(F)C(F)(F)C(F)F`, the result was inactive. Still for that read-out and setting: next, `O=C(O)C(F)(F)C(F)(F)C(F)(F)C(F)(F)F`: “inactive”.

Consider `FC(F)(F)C(F)(F)CNCC(F)(F)C(F)(F)F`, for which the result was inactive. `Cc1ccc(S(=O)(=O)OCC(F)(F)C(F)(F)C(F)(F)C(F)(F)C(F)(F)C(F)F)cc1`: the result was inactive.

In the case of `FC(F)(F)C(F)(F)C(F)(F)C(F)(F)C(F)(F)C(F)(F)C(F)(F)C(F)(F)CCS`, the result was inactive.

Turning to `O=C(O)C(F)(OC(F)(F)C(F)(OC(F)(F)C(F)(F)C(F)(F)F)C(F)(F)F)C(F)(F)F` (stereo not given), the result was inactive. On the same count and under the same terms, the entry for `O=C(O)C(F)(F)C(F)(F)C(F)F` is “inactive”.

Usually AC50 stands for the concentration giving half of the maximal activity seen.
